For 3 molecules, indel editing activity and indel activity results are on record in patent US20240035010, “COMPOSITIONS COMPRISING A VARIANT POLYPEPTIDE AND USES THEREOF” (Arbor Biotechnologies, Inc., published 2024).

Holding throughout (details): tags: pcDNA3.1 expression
The target of experiment [1] is T1, variant nuclease E154G/L38G/K221G combination (P14R, D32R, I61R, E311R, E154G, L38G, K221G).
T1 chain: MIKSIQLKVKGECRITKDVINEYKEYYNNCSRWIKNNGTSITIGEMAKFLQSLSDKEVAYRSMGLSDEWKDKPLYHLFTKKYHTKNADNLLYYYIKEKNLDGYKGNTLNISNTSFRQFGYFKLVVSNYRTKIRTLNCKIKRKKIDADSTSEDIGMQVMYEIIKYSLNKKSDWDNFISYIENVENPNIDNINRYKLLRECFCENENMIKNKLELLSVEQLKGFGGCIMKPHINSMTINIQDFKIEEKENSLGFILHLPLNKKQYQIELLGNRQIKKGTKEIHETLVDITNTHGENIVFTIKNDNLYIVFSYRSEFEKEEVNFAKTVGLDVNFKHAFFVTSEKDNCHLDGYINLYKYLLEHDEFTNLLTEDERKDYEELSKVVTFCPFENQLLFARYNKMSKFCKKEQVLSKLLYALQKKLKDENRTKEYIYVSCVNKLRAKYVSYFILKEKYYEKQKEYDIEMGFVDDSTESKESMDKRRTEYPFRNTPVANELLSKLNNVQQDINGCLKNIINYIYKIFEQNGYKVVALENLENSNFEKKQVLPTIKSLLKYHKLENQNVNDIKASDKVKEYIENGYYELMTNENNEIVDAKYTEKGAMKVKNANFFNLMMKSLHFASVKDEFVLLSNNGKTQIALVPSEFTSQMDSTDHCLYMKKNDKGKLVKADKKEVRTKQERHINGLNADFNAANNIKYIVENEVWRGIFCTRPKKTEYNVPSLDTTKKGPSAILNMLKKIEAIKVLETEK
Description: cell_activity; PAM 5'-ATTG-3'.

For experiment [2], the target named is T1, variant nuclease E154G/L38G/K221G …. The experiment is described as follows: cell_activity; PAM 5'-TTTA-3'. The procedure: (§1) Approximately 16 hours prior to transfection, 25,000 HEK293T cells in DMEM/10% FBS+Pen/Strep (D10 media) were plated into each well of a 96-well plate. On the day of transfection, the cells were 70-90% confluent. For each well to be transfected, a mixture of Lipofectamine 2000™ and Opti-MEM™ was prepared and incubated at room temperature for 5 minutes (Solution 1). After incubation, the Lipofectamine 2000™:Opti-MEM™ mixture was added to a separate mixture containing nuclease plasmid, RNA guide plasmid, and Opti-MEM™ (Solution 2). In the case of negative controls, the RNA guide plasmid was not included in Solution 2. Solutions 1 and 2 were mixed by pipetting up and down, then incubated at room temperature for 25 minutes. Following incubation, the Solution 1 and 2 mixture was added dropwise to each well of a 96-well plate containing the cells. Approximately 72 hours post transfection, cells were trypsinized by adding TrypLE™ to the center of each well and incubating at 37° C. for approximately 5 minutes. D10 media was then added to each well and mixed to resuspend cells. The resuspended cells were centrifuged at 500 g for 10 minutes to obtain a pellet, and the supernatant was discarded. […]
(§2) The percentage of NGS reads containing indels (% indels) were calculated. […]

Experiment [3] has the same target. The experiment is described as follows: cell_activity; PAM 5'-TTTG-3'. The procedure: as §1, §2

B1: EMX1 crRNA ; EMX1 target (ssRNA ; dsDNA)
RNA: CUUGUUGUAUAUGUCCUUUUAUAGGUAUUAAACAACCCGCCGCUUCCUGAGCCAUC
DNA 1: CCGCCGCTTCCTGAGCCATC
DNA 2: GATGGCTCAGGAAGCGGCGG
Take B1: the indel editing activity in experiment [1] is 0.17 fold of WT.

B2: VEGFA crRNA ; VEGFA target (ssRNA ; dsDNA)
RNA: CUUGUUGUAUAUGUCCUUUUAUAGGUAUUAAACAACUCCAGACCACCAAUGGGCAC
DNA 1: TCCAGACCACCAATGGGCAC
DNA 2: GTGCCCATTGGTGGTCTGGA
Regarding B2, the indel activity in experiment [2] is 0.06 fold of WT.

B3: AAVS1 crRNA ; AAVS1 target (ssRNA ; dsDNA)
RNA: CUUGUUGUAUAUGUCCUUUUAUAGGUAUUAAACAACUGAGAAUGGUGCGUCCUAGG
DNA 1: TGAGAATGGTGCGTCCTAGG
DNA 2: CCTAGGACGCACCATTCTCA
For B3, the indel activity in experiment [3] is 0.19 fold of WT.
